Assay outcomes deposited in PubChem by several laboratories.
Sa RN4220 lethal: S. aureus RN4220 growth inhibition. OD600, 16 h. inhibition, % (test concentration not listed). 0.33% of 330,000 active; in the data active means inhibition above about 85%
ugtP null kill: compounds lethal to S. aureus RN4220 ugtP deletion mutant | 0.54% of 330,000 active | growth inhibition, % (concentration not given with the values) | AID 1259309 | OD600 growth, 16 h; in the data active means growth inhibition above about 68%
Mtb hypoxia rep: reduces hypoxia-regulated biosensor signal in M. tuberculosis | M. tuberculosis hypoxia-regulated fluorescent reporter, fluorescence | 0.1% of 300,000 active | fluorescence inhibition, % (test concentration not listed); in the data active means fluorescence inhibition mostly above about 23%, no sharp cut-off; inactive means mostly below about 17%
VHR inh abs: blocks human VHR1 dual specificity phosphatase. P51452. recombinant VHR phosphatase, pNPP absorbance. inhibition, % at 13.3 µM. 0.52% of 290,000 active; in the data active means inhibition above about 50%
Target sequence (P51452 whole entry, looked up): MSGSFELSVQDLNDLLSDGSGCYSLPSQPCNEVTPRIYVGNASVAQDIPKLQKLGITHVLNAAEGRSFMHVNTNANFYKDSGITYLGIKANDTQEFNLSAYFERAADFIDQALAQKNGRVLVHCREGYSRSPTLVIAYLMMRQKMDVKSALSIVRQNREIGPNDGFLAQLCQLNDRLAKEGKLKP
PriA SSB inh: K. pneumoniae PriA-SSBct interaction inhibition; inhibition, % at 33 µM; AlphaScreen SSBct-PriA binding, biotinylated peptide; 0.6% of 430,000 active; AID 1272365; in the data active means inhibition mostly above about 37%, no sharp cut-off; inactive means mostly below about 20%
PfHsp40 yeast: compounds rescuing yeast from Plasmodium falciparum HSP40 toxicity; 0.68% of 340,000 active; growth rescue, % at 12.5 µM; S. cerevisiae expressing PfHsp40, growth rescue, ATP luminescence; in the data active means growth rescue above about 28%, passing the limit was not always enough; inconclusive means no clear call, values can overlap the other calls;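 further: yeast W303a lacking pdr1 and pdr3 grown in galactose medium; growth measured after three days at 30 °C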
Each line names hits and unclear results; the compound was inactive in the other large screens; ! = a repeat was not active. Compounds with a hit are over-represented: about 1.8% of the library has one in this group of screens.

Cc1ccc2nc3c(cc(C(=O)NC4CCCCC4)c(=N)n3C3CCCCC3)c(=O)n2c1	none
COc1ncc(NC(=O)c2ccc(Br)o2)c(OC)n1	none (no result: Sa RN4220 lethal, ugtP null kill, Mtb hypoxia rep, VHR inh abs, PfHsp40 yeast)
NC(=NS(=O)(=O)c1ccccc1)c1ccc([N+](=O)[O-])cc1	none (no result: VHR inh abs, PfHsp40 yeast)
Nc1cc(N)nc(SCC(=O)NCc2ccc3c(c2)OCO3)n1	none (no result: VHR inh abs)
O=C(NC(=S)N(Cc1ccccc1)Cc1ccccc1)c1ccccc1F	Sa RN4220 lethal 95, ugtP null kill 94
Cc1ccc(NC(=O)C(=O)NC[C@H](O)c2cccs2)cc1Cl	none (no result: Sa RN4220 lethal, ugtP null kill, Mtb hypoxia rep, VHR inh abs, PfHsp40 yeast)
COc1cc(NS(C)(=O)=O)ccc1Nc1c2ccccc2nc2ccccc12	ugtP null kill 100 (no result: VHR inh abs)
Nc1cccc2nsnc12	none
N#Cc1nc(-c2ccccc2Cl)oc1N1CCCCCC1	PriA SSB inh 94 (no result: Sa RN4220 lethal, ugtP null kill, Mtb hypoxia rep, VHR inh abs, PfHsp40 yeast)
CCOc1ccc(/C=C/C(=O)c2c(O)c3ccccc3oc2=O)cc1	ugtP null kill 92
CCN(CC)CC1CN(N=Cc2ccc([N+](=O)[O-])o2)C(=O)O1 (configuration not stated)	none (no result: VHR inh abs)
CS(=O)(=O)N1CCC(C(=O)Nc2sccc2-c2nc(C3CC3)no2)CC1	none (no result: Sa RN4220 lethal, ugtP null kill, Mtb hypoxia rep, VHR inh abs, PfHsp40 yeast)
O=C(NN=Cc1cccc(OC(=O)N2CCOCC2)c1)c1cccs1	none (no result: VHR inh abs, PfHsp40 yeast)
COc1ccc(C2C=CCN(C(=O)Nc3ccccc3)CC(=O)N2Cc2ccc(F)cc2)cc1 (configuration not stated)	none (no result: VHR inh abs, PriA SSB inh, PfHsp40 yeast)
CC(C)n1cnc(S(=O)(=O)N2CC(Oc3nccs3)C2)c1	none (no result: Sa RN4220 lethal, ugtP null kill, Mtb hypoxia rep, VHR inh abs, PfHsp40 yeast)
Oc1ccc(N2CCN(Cc3ccc(OCCCN4CCCCC4)cc3)CC2)cc1	PriA SSB inh 55.2
O=C(O)CCN1C(=O)/C(=C\c2ccncc2)SC1=S	Mtb hypoxia rep 38
Cc1nn(-c2ccccc2)c(C)c1Sc1ccccc1[N+](=O)[O-]	none (no result: Sa RN4220 lethal, ugtP null kill, Mtb hypoxia rep, VHR inh abs, PfHsp40 yeast)
CCN(CC)S(=O)(=O)c1cc(C(=O)Nc2ccc(Cl)cn2)ccc1C	none (no result: Mtb hypoxia rep)
CCN(Cc1ccccc1)S(=O)(=O)c1ccc(C(=O)N(CCCN(C)C)c2nc3ccc(F)cc3s2)cc1	PriA SSB inh 37!
Cc1cccc(Nc2c([N+](=O)[O-])cc(C(=O)N3CC(=O)Nc4ccccc43)cc2[N+](=O)[O-])c1	none (no result: Sa RN4220 lethal, ugtP null kill, Mtb hypoxia rep)
CCOc1ccc(NCc2cc3c(C(C)(C)C)nn(-c4ccccc4)c3[nH]c2=O)cc1	PfHsp40 yeast 42.6
O=C(CCS(=O)(=O)c1ccccc1)Nc1nc(-c2ccccn2)cs1	none (no result: VHR inh abs)
O=C(c1cc2ccccc2o1)N1CCN(c2cccc(Cl)c2)CC1	none
CCN(CC)c1ccc(/C=N/NC(=O)c2cccc(S(=O)(=O)Nc3ccccc3OC)c2)c(O)c1	PfHsp40 yeast 105 (no result: Sa RN4220 lethal, ugtP null kill, Mtb hypoxia rep, PriA SSB inh)
Oc1ccc(N=Nc2ccc3ccccc3c2)cc1	Sa RN4220 lethal 99, ugtP null kill 99, PfHsp40 yeast 72
Cc1cccn2cc(-c3ccccc3NC(=O)c3cc(=O)c4ccccc4o3)nc12	none (no result: Sa RN4220 lethal, ugtP null kill, Mtb hypoxia rep, VHR inh abs, PfHsp40 yeast)
CCOc1ccccc1CN1CCNC(=O)C1CC(=O)NC1CCCCC1 (configuration not stated)	VHR inh abs 51
Cc1cccc(CSc2cccc3cccnc23)c1	PriA SSB inh 95
Fc1ccc(Nc2nnc(C(F)(F)F)s2)cc1Cl	PfHsp40 yeast 149
Nc1ccc2c(c1)Nc1ccccc1CC2	PriA SSB inh 58
Cc1ccc(C(=O)C(SC(C)(C)C)n2cncn2)cc1 (configuration not stated)	PfHsp40 yeast 467
O=C(NO)c1cc(OCC(F)(F)F)ccc1OCC(F)(F)F	none
CC1(C)C(/C=C/C=C/C=C/C=C2\N(CCCCS(=O)(=O)O)c3ccc4ccccc4c3C2(C)C)=[N+](CCCCS(=O)(=O)[O-])c2ccc3ccccc3c21	PriA SSB inh 75 (no result: Sa RN4220 lethal, ugtP null kill, Mtb hypoxia rep, VHR inh abs)
COC(=O)C1=C(C(=O)OC)C2N(C)c3ccc(OC)cc3[C@@]23CC(C(=O)OC)N(C(=O)C2CCC2)C3=N1 (some centres not stated)	none (no result: VHR inh abs, PriA SSB inh, PfHsp40 yeast)
CCc1ccc2nc(NCc3cccnc3)sc2c1	none (no result: Sa RN4220 lethal, ugtP null kill, Mtb hypoxia rep, VHR inh abs, PfHsp40 yeast)
O=c1c(NCc2ccccc2Cl)nccn1-c1ccc2c(c1)OCO2	PriA SSB inh 37 (no result: Sa RN4220 lethal, ugtP null kill, Mtb hypoxia rep, VHR inh abs, PfHsp40 yeast)
Oc1cccc2ccc[n+](CC(O)Cn3c4ccccc4c4ccccc43)c12 (configuration not stated)	PriA SSB inh 73
Cc1nn(-c2cccc(Cl)c2)c(Cl)c1/C=N/NC(=O)c1cccs1	VHR inh abs 54 (no result: Sa RN4220 lethal, ugtP null kill, Mtb hypoxia rep, PriA SSB inh)
COc1ccccc1-n1c(/C=C/c2ccc(O)cc2)nc2ccccc2c1=O	none
Cc1nn(-c2ccccc2)c(Cl)c1/C=N/Nc1nc2ccccc2[nH]1	none (no result: Sa RN4220 lethal, ugtP null kill, Mtb hypoxia rep, PriA SSB inh)
O=C(Nc1cc(Oc2ccc(Cl)cc2)cc([N+](=O)[O-])c1)c1ccco1	PfHsp40 yeast 352
CCc1ccc(OCC(=O)NN=Cc2cc([N+](=O)[O-])ccc2N2CCOCC2)cc1	none (no result: VHR inh abs, PfHsp40 yeast)
O=C(/C=C\c1ccc2c(c1)OCO2)NCCn1ncc2c(=O)n(Cc3ccc(Cl)cc3)cnc21	none (no result: Sa RN4220 lethal, ugtP null kill, Mtb hypoxia rep, VHR inh abs, PfHsp40 yeast)
